# Measured values published in PubChem BioAssay AID1159580 (chemical genetic matrix, 2015).
# Out of some 5,500 compounds screened, about 2,000 (36%) were called active. Inconclusive results (about 18%) are left out. Some of the results follow. Values without a mark were called inactive. No stated cut-off is given here; in the data, active means normalized growth mostly below about 0.91 (no sharp cut-off); inconclusive means no clear call, values can overlap the other calls; inactive means mostly above about 0.92.
# Experiment: chemical genetic growth profiling, strain panel (AID 1159580);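 further: tested at 20 µM; growth read once vehicle control cultures reached saturation at 30 °C; 1 = growth at the plate median or of vehicle wells; lower values mean less growth of the strain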
# Details: S. cerevisiae deletion strains, growth OD
# [1] = locus YHR030C, strain SLT2, active compounds read low
# [2] = locus YHR079C, strain IRE1, active compounds read low
# [3] = locus YJL095W, strain BCK1, active compounds read low
# [4] = locus YJR066W, strain TOR1, active compounds read low
# [5] = locus YLR113W, strain HOG1, active compounds read low
# [6] = locus YNL183C, strain NPR1, active compounds read low
# [7] = locus YOR231W, strain MKK1, active compounds read low
# [8] = locus YPL256C, strain CLN2, active compounds read low
structure (smiles),measurement,setting,value
CC1=CCCC2C1(C)CCC(C)C2(C)CC/C(C)=C/C[n+]1cn(C)c2c(N)ncnc21 (stereo not given),normalized growth,"locus YAL021C, strain ccr4, active compounds read low",0.944
same,normalized growth,"locus YAL026C, strain drs2, active compounds read low",0.838 (active)
same,normalized growth,"locus YAL030W, strain snc1, active compounds read low",0.986
same,normalized growth,"locus YBL061C, strain skt5, active compounds read low",1.01
same,normalized growth,"locus YBR009C, strain hhf1, active compounds read low",0.928
same,normalized growth,"locus YBR023C, strain chs3, active compounds read low",0.978
same,normalized growth,"locus YBR171W, strain sec66, active compounds read low",0.977
same,normalized growth,"locus YBR231C, strain swc5, active compounds read low",0.973
same,normalized growth,"locus YBR279W, strain paf1, active compounds read low",0.96
same,normalized growth,"locus YCL011C, strain gbp2, active compounds read low",0.943
same,normalized growth,"locus YCL016C, strain dcc1, active compounds read low",0.932
same,normalized growth,"locus YCL069W, strain vba3, active compounds read low",0.961
same,normalized growth,"locus YCR088W, strain abp1, active compounds read low",0.991
same,normalized growth,"locus YDL005C, strain med2, active compounds read low",0.984
same,normalized growth,"locus YDL040C, strain nat1, active compounds read low",0.991
same,normalized growth,"locus YDR001C, strain nth1, active compounds read low",0.976
same,normalized growth,"locus YDR069C, strain doa4, active compounds read low",1.01
same,normalized growth,"locus YDR137W, strain rgp1, active compounds read low",1.17 [resistant] (active)
same,normalized growth,"locus YDR159W, strain sac3, active compounds read low",1.06
same,normalized growth,"locus YDR195W, strain ref2",0.992
same,normalized growth,"locus YDR297W, strain sur2, active compounds read low",0.996
same,normalized growth,"locus YDR334W, strain swr1, active compounds read low",0.988
same,normalized growth,"locus YDR335W, strain msn5, active compounds read low",0.955
same,normalized growth,"locus YDR392W, strain spt3, active compounds read low",0.452 (active)
same,normalized growth,"locus YEL003W, strain gim4, active compounds read low",0.955
same,normalized growth,"locus YEL037C, strain rad23, active compounds read low",0.987
same,normalized growth,"locus YEL061C, strain CIN8 (second series), active compounds read low",0.976
same,normalized growth,"locus YER015W, strain faa2, active compounds read low",0.963
same,normalized growth,"locus YER016W, strain bim1, active compounds read low",0.994
same,normalized growth,"locus YER111C, strain swi4, active compounds read low",0.984
same,normalized growth,"locus YER155C, strain BEM2 (second series), active compounds read low",0.644 (active)
same,normalized growth,"locus YFR010W, strain ubp6, active compounds read low",0.996
same,normalized growth,"locus YGL167C, strain pmr1, active compounds read low",0.976
same,normalized growth,"locus YGL173C, strain kem1, active compounds read low",0.993
same,normalized growth,"locus YGL227W, strain vid30, active compounds read low",0.985
same,normalized growth,"locus YGL240W, strain doc1, active compounds read low",0.971
same,normalized growth,"locus YGL253W, strain hxk2, active compounds read low",0.976
same,normalized growth,"locus YHR013C, strain ard1, active compounds read low",0.917
same,normalized growth,"locus YHR027C, strain rpn1, active compounds read low",1
same,normalized growth,[1],0.946
same,normalized growth,[2],0.951
same,normalized growth,"locus YHR142W, strain chs7, active compounds read low",0.881
same,normalized growth,"locus YJL092W, strain hpr5, active compounds read low",0.982
same,normalized growth,"locus YJL095W, strain BCK1 (second series), active compounds read low",1.01
same,normalized growth,[3],0.971
same,normalized growth,"locus YJL115W, strain asf1, active compounds read low",0.978
same,normalized growth,"locus YJL129C, strain trk1, active compounds read low",1
same,normalized growth,"locus YJL154C, strain vps35, active compounds read low",0.983
same,normalized growth,"locus YJL164C, strain tpk1, active compounds read low",0.935
same,normalized growth,"locus YJL166W, strain qcr8, active compounds read low",0.963
same,normalized growth,"locus YJL187C, strain SWE1, active compounds read low",0.991
same,normalized growth,[4],0.94
same,normalized growth,"locus YKL160W, strain elf1, active compounds read low",0.929
same,normalized growth,"locus YKR026C, strain gcn3, active compounds read low",1.01
same,normalized growth,"locus YKR091W, strain srl3, active compounds read low",0.977
same,normalized growth,"locus YLL001W, strain dnm1, active compounds read low",0.908
same,normalized growth,"locus YLL026W, active compounds read low",0.984
same,normalized growth,"locus YLL041C, strain sdh2, active compounds read low",0.987
same,normalized growth,"locus YLR027C, strain aat2, active compounds read low",0.986
same,normalized growth,[5],0.891
same,normalized growth,"locus YLR221C, strain rsa3, active compounds read low",1.02
same,normalized growth,"locus YLR258W, strain gsy2, active compounds read low",0.969
same,normalized growth,"locus YLR262C, strain YPT6 (second series), active compounds read low",1.03
same,normalized growth,"locus YLR320W, strain mms22, active compounds read low",1
same,normalized growth,"locus YLR342W, strain FKS1, active compounds read low",0.919
same,normalized growth,"locus YLR357W, strain rsc2, active compounds read low",0.929
same,normalized growth,"locus YLR370C, strain arc18, active compounds read low",0.961
same,normalized growth,"locus YLR384C, strain iki3, active compounds read low",0.995
same,normalized growth,"locus YML120C, strain ndi1, active compounds read low",0.931
same,normalized growth,"locus YMR058W, strain fet3, active compounds read low",0.982
same,normalized growth,"locus YMR125W, strain sto1, active compounds read low",0.936
same,normalized growth,"locus YMR129W, active compounds read low",0.995
same,normalized growth,"locus YMR205C, strain PFK2, active compounds read low",0.925
same,normalized growth,"locus YMR231W, strain pep5, active compounds read low",1.02
same,normalized growth,"locus YNL071W, strain lat1, active compounds read low",0.863 (active)
same,normalized growth,[6],0.968
same,normalized growth,"locus YNL209W, strain ssb2, active compounds read low",0.932
same,normalized growth,"locus YNL248C, strain rpa49, active compounds read low",0.98
same,normalized growth,"locus YNL322C, strain KRE1 (second series), active compounds read low",0.996
same,normalized growth,"locus YNR049C, strain mso1, active compounds read low",0.992
same,normalized growth,"locus YOR001W, strain rrp6, active compounds read low",1.01
same,normalized growth,"locus YOR070C, strain gyp1, active compounds read low",0.988
same,normalized growth,"locus YOR080W, strain dia2, active compounds read low",1
same,normalized growth,"locus YOR083W, strain WHI5, active compounds read low",0.908
same,normalized growth,"locus YOR106W, strain vam3, active compounds read low",0.883
same,normalized growth,[7],0.937
same,normalized growth,"locus YOR265W, strain rbl2, active compounds read low",0.981
same,normalized growth,"locus YOR270C, strain vph1, active compounds read low",0.95
same,normalized growth,"locus YOR290C, strain snf2, active compounds read low",0.844 (active)
same,normalized growth,"locus YPL051W, strain arl3, active compounds read low",0.942
same,normalized growth,"locus YPL078C, strain atp4, active compounds read low",0.896
same,normalized growth,"locus YPL106C, strain sse1, active compounds read low",0.973
same,normalized growth,"locus YPL240C, strain hsp82, active compounds read low",0.996
same,normalized growth,[8],0.939
CNCCCC1c2ccccc2C=Cc2ccccc21,normalized growth,"locus YAL013W, strain DEP1, active compounds read low",0.989
same,normalized growth,"locus YAL040C, strain CLN3, active compounds read low",1.08
same,normalized growth,"locus YCL061C, strain MRC1 (second series), active compounds read low",1
same,normalized growth,"locus YDR363W, strain ESC2, active compounds read low",1.03
same,normalized growth,"locus YER002W, strain NOP16, active compounds read low",1.01
same,normalized growth,[1],0.974
same,normalized growth,[2],0.965
same,normalized growth,[3],0.959
same,normalized growth,[4],0.954
same,normalized growth,"locus YJR075W, strain HOC1, active compounds read low",0.985
same,normalized growth,[5],0.956
same,normalized growth,"locus YMR307W, strain GAS1, active compounds read low",1
same,normalized growth,"locus YNL153C, strain GIM3, active compounds read low",1.02
same,normalized growth,"locus YNL175C, strain NOP13, active compounds read low",1.01
same,normalized growth,[6],0.924
same,normalized growth,"locus YNL197C, strain WHI3, active compounds read low",1.02
same,normalized growth,"locus YNL224C, strain SQS1, active compounds read low",1.06
same,normalized growth,"locus YOR083W, strain WHI5 (second series), active compounds read low",1.04
same,normalized growth,[7],0.976
same,normalized growth,"locus YPL055C, strain LGE1, active compounds read low",1
same,normalized growth,[8],0.945
